# Experimental data: PubChem BioAssay (NCI)
# The panel holds about 83,000 compounds, 20% with a hit somewhere; the sample as a whole holds those more often.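 96-well plates, one dose, 48 hours. Percent growth reported; active if below 10.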 A number with no mark means an inactive call. The source made the active and inactive calls.
# System: NCI/ADR-RES ovarian
# Test: NCI-60 one-dose screen, 48 h (100 = growth as untreated, 0 = no growth, -100 = all killed)
# Settings: 10 µM unless noted
row,SMILES,growth
1,N#Cc1c(N)nc(NCCO)nc1-c1ccc(F)cc1,105%
2,CC/C=C\C[C@H](O)C/C=C1/C(=O)C=C[C@@H]1C/C=C\CCCCO,9.46% (active)
3,FC(F)(F)c1cc(Nc2ccc3cc(OCCCN4CCOCC4)ccc3n2)ccc1Cl,44.9%
4,N#C/C(=C\c1ccc(Br)cc1)n1nnc2cc(F)c(F)cc21,1.66% (active)
5,CNC(=O)NCC1OC(n2cnc3c(NC(=O)Nc4ccccc4)ncnc32)C(O[Si](C)(C)C(C)(C)C)C1CC(=O)N(C)OC (configuration not stated),54.4%
6,CN(C)CC1C(=O)O[C@H]2[C@H]1CC/C(COC(=O)c1cc3ccccc3[nH]1)=C\CC[C@@]1(C)O[C@@H]21 (some centres not stated),-30.8% (active)
7,S=C(Cc1ccc2c(c1)CCCC2)N1CCOCC1,105%
8,Cc1cc(Cl)nc(NCc2cc(Nc3ccnc4cc(Cl)ccc34)ccc2F)n1,50.3%
9,COC(=O)[C@]12CC[C@@H](C)[C@H](C)[C@@H]1C1=CC[C@@H]3[C@@]4(C)C(C=O)=C[C@@](C)(CO)[C@@H]4[C@H](O)C[C@@]3(C)[C@]1(C)CC2,-10.2% (active)
10,CCN1CCN(c2cc(C)nc(NCc3cc(Nc4ccnc5cc(Cl)ccc45)ccc3F)n2)CC1,82.8%
11,C=CCOC1=CC(=O)c2ccccc2C1=O,60.1%
12,COc1ccc(-c2nc(SC(C)C)nc(NNC(N)=S)c2C#N)cc1,19.6%
13,Cc1cc(C)c2c(-c3nnc(N)s3)cc(=O)oc2c1,102%
14,Oc1c(CN2CCCC2)cc(COCc2ccc(Br)cc2)c2cccnc12,-40.9% (active)
15,O=[N+]([O-])c1ccc(-c2cc(-c3ccc(Nc4nc(Nc5ccc(Cl)cc5)nc(Nc5ccc(Cl)cc5)n4)cc3)no2)cc1,75.3%
16,O=C1/C(=C/c2ccc(F)cc2)C=C(c2ccccc2)N1CCc1ccccc1,58.2%
17,O=C(O)c1ccc2c(c1Cl)C(=O)c1ccccc1C2=O,97.5%
18,COc1cc(N=Nc2ccc(N)cc2)c(OC)cc1N=Nc1ccccc1.[Cl][Zn][Cl],95.8%
19,O=[N+]([O-])c1ccc(OCCO)cc1,97.8%

row,SMILES,growth
1,CCN(CC)c1nc(SCC(=O)Nc2nc3ccc(C)cc3s2)nc(-c2ccccc2)c1C#N,96.4%
2,Cc1cc(NCCCCNc2ccnc3cc(Cl)ccc23)nc(Nc2ccc(C(=O)N3CCCC3)cc2)n1,94.8%
3,COc1ccc(-c2nc3c(c(=O)n2C(C)=O)C(c2ccc(Cl)cc2)c2sc4c(Cl)cccc4c2O3)cc1 (configuration not stated),-4.4% (active)
4,COc1ccc2[nH]c(O)c(/C=c3/cc4c(c(-c5ccc(F)c(OC)c5)n3)=Nc3ccccc3-4)c2c1,32.7%
5,N#CC1=C(/N=C/c2ccccc2)Oc2c(ccc3ccccc23)C1c1ccccc1 (configuration not stated),1.37% (active)
6,CC(=O)C(C)Cc1cc2c(cc1C)C(C)(C)CCC2(C)C (configuration not stated),98.8%
7,Cc1ccc(Nc2nc(N)nc(CSCC(=O)NN)n2)cc1,104%
8,Cc1ccc(-c2c(-c3ccccc3)c(=O)oc3ccc(C)cc23)cc1,93.2%
9,N#C/C(=C\c1ccc2c(c1)OCO2)n1nnc2cc(F)c(F)cc21,27.4%
10,Cc1cccc(Cc2cnc(NC(=O)/C=C/c3ccco3)s2)c1,-24.6% (active)
11,N=C(N)c1ccc(-c2ccc(-c3cncc4ccccc34)s2)s1,-53% (active)
12,COc1ccc2occ(C3=C(c4c[nH]c5ccccc45)C(=O)N(O)C3=O)c2c1,99.1%
13,C=C(C)[C@@H]1CC[C@]2(C(=O)NC3CCCCC3)CC[C@]3(C)[C@H](CC[C@@H]4[C@@]5(C)CCCNC(C)(C)[C@@H]5CC[C@]43C)[C@@H]12,57.7%
14,O=C(/C=C/c1ccco1)c1ccc(Nc2nc(Nc3ccc(F)cc3)nc(Nc3ccc(Cl)cc3)n2)cc1,67.3%
15,COC(=O)[C@]12CC[C@@H](C)[C@H](C)[C@@H]1C1=CC[C@@H]3[C@@]4(C)C(C=O)=C[C@@](C)(COC(=O)c5ccco5)[C@@H]4C(=O)C[C@@]3(C)[C@]1(C)CC2,28.4%
16,COc1cccc(-c2nn(-c3ccccc3)cc2-c2ccnc(NCCNC(=O)Nc3ccc(Cl)c(Cl)c3)c2)c1,-22.2% (active)
17,Cc1cc(N2CCCC2)nc(NCc2cc(Nc3ccnc4cc(Cl)ccc34)ccc2F)n1,-33.7% (active)
18,COc1cc(/C=C/C(=O)c2c(C)nc3ccccc3c2C)ccc1OCCCN1CCN(C(=O)c2ccco2)CC1,55.6%
